# Source: PubChem BioAssay (EPA / NIEHS)
# Some structures have more than one record in an assay (separate samples or runs), and their calls can disagree. Activity calls are given as the source filed them. Rule for the calls: active = hit-call score of the fitted dose curve at least 0.9, where 1 is the maximum; inactive = score below 0.9.
# Molecular target: Retinoic acid receptor alpha (Homo sapiens) (UniProt P10276)
# Assay: ATG_DR5_RAR_CIS: Attagene CIS-FACTORIAL HepG2 Assay for human Retinoic Acid Receptor Alpha (RARE), DR5 submotif (AID 2282934);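 for AC50: reporter responds to endogenous RAR alpha beta and gamma in HepG2 not RARA alone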
# Details: HepG2 Attagene cis-factorial RARE DR5 reporter, mRNA; actives raise or lower the signal
# Experimental: ATG_CIS is a cell-based, multiplexed-readout assay that uses HepG2, a human liver cell line, with measurements taken at 24 hours after chemical dosing in a 24-well plate.ATG_DR5_RAR_CIS is one of 52 assay component(s) measured or calculated from the ATG_CIS assay. It is designed to make measurements of mRNA induction, a form of inducible reporter, as detected with fluorescence intensity signals by Reverse transcription polymerase chain reaction (RT-PCR) and Capillary electrophoresis technology.Data from the assay component ATG_DR5_RAR_CIS was analyzed into 1 assay endpoint. This assay endpoint, ATG_DR5_CIS, was analyzed with bidirectional fitting relative to DMSO as the negative control and baseline of activity. Using a type of inducible reporter, measures of mRNA for gain or loss-of-signal activity can be used to understand the reporter gene at the transcription factor-level as they relate to the gene RARA and RARB and RARG. Furthermore, this assay endpoint can be referred to as a primary readout, because this assay has produced multiple assay endpoints where this one serves a reporter gene function. To generalize the intended target to other relatable targets, this assay endpoint is annotated to the nuclear receptor intended target family, where the subfamily is non-steroidal.
# Human liver HepG2 cells are transiently transfected with multiple reporter transcription units (MRTUs) in 6-well plates using FuGene 6 reagent (Roche; 3 ml FuGene/1 mg DNA). The MRTU constructs are regulated by a cis-regulating element (promoter). […] A major difference between the CIS and TRANS system is that in CIS activities of endogenous TFs are measured, whereas the TRANS assay evaluates changes in activities of exogenous, chimeric NR-Gal4 proteins. […] At the end of 24 hour incubation, total RNA was isolated using TriZol reagent (Invitrogen). The isolated RNA is then reverse-transcribed using oligo(dT) primer and Mo-MLV reverse transcriptase (Invitrogen) with DNAse I (Ambion) treatment for 30 min. The one-tenth of the produced cDNA was amplified by PCR using Taq DNA polymerase (Invitrogen) and two reporter sequence-specific primers. The PCR products were fluorescently labeled by primer extension with 6-arboxyfluorescein (6-FAM) 5'-labeled reporter sequence-specific primer (2 min at 95 C, 20 s at 68 C and 10 min at 72 C) and these products were digested with 5U of HpaI (New England Biolabs) for 2h at 37 C. The fragments were purified using Qiaquick PCR columns (Qiagen), analyzed on an ABI 3130xL genetic analyzer (Applied Biosystems) with peak positions identified by using a set of X-rhodamine (ROX)-labeled MapMarker1000 molecular weight standards (BioVentures). The raw capillary electrophoresis data was processed using Attagraph software (Attagene).
# Retinoic acid receptor alpha (Homo sapiens), sequence (P10276 whole entry, looked up): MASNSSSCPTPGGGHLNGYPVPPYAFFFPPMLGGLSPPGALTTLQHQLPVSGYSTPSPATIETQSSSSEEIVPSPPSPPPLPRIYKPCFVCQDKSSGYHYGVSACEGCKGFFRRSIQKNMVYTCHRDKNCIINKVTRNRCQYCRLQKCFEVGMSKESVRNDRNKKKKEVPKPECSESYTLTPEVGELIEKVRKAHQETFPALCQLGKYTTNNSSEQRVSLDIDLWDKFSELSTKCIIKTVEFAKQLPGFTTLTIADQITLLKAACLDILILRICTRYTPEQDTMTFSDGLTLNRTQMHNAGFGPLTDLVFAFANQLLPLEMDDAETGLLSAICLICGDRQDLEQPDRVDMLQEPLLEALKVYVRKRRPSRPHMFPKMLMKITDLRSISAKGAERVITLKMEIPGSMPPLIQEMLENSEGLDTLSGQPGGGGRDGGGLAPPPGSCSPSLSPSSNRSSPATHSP
Structure (SMILES),outcome,AC50
Clc1ccccc1Cl,inactive,
Nc1ccc(Oc2ccc(N)cc2)cc1,inactive,
Nc1cc(Cl)cc(C(=O)O)c1Cl,inactive,
CC(C)(C)OOC(C)(C)CCC(C)(C)OOC(C)(C)C,inactive,
CCCCCCCCCCCCCN1CC(C)OC(C)C1 (stereo not given),inactive,
Cc1ccc(N=C=O)cc1N=C=O,inactive,
Nc1ccc(N=Nc2ccccc2)cc1,inactive,
CC(C)COC(=O)c1ccccc1C(=O)OCC(C)C,inactive,
O=[N+]([O-])C(Br)(CO)CO,,153 µM (active)
OCCCBr,inactive,
Oc1ccc2ccc3cccc4ccc1c2c34,inactive,
CN(C)c1ccccc1,inactive,
ClCCOCCCl,inactive,
Cc1cc(N=Nc2ccccc2C)ccc1N,inactive,
[As]#[In],inactive,
Clc1ccc(Cl)c(Cl)c1,inactive,
Nc1ccc(Cl)cc1N,inactive,
O=C1CCCO1,inactive,
CCNS(=O)(=O)C(F)(F)C(F)(F)C(F)(F)C(F)(F)C(F)(F)C(F)(F)C(F)(F)C(F)(F)F,inactive,96.5 µM (active)
C[N+](C)(C)CC1CO1 (stereo not given),inactive,

Structure (SMILES),outcome,AC50
CC(C)(C)C(O)(CCc1ccc(Cl)cc1)Cn1cncn1 (stereo not given),inactive,
Cc1ccc(N)c(N)c1,inactive,
CC(C)(C)OOC(=O)c1ccccc1,inactive,
CCOc1cccc(C2(N3CCN(c4ccccc4)CC3)CCC(C)CC2)c1 (stereo not given),inactive,
OCCOCCO,inactive,
CCCCOC(=O)c1ccccc1C(=O)OCc1ccccc1,inactive,
CCOC(=O)[C@]1(c2ccccc2)Oc2ccccc2[C@@H]1N,,13.6 µM (active)
Nc1ccc(Cc2ccc(N)cc2)cc1,inactive,
CNC(=O)Oc1cccc2c1OC(C)(C)C2,inactive,
O=C(O)C1C2CCC(O2)C1C(=O)O (stereo not given),,75.4 µM (active)
CC(O)CCO (stereo not given),inactive,
CC(C)(O)c1cnn2c(-c3ccc(F)c(-c4c(F)cccc4C#N)c3)cnc2n1,inactive,
c1ccc(N=Nc2ccccc2)cc1,inactive,
N#CC(Br)Br,inactive,
OCCCl,inactive,
Cc1ccc(N)cc1,inactive,
CO[C@@H]1[C@H](OC(=O)NC(=O)CCl)CC[C@]2(CO2)[C@H]1[C@@]1(C)O[C@@H]1CC=C(C)C,inactive,
c1ccc(NNc2ccccc2)cc1,inactive,
CC(C)(OOC(C)(C)c1ccccc1)c1ccccc1,inactive,
